We go through 15 compounds from PubChem BioAssay.

Assay [1] has as its target Cell division control protein 42 homolog (Homo sapiens) (UniProt P60953). Description: activated mutant Cdc42 GTP-binding inhibitors, dose response, biochemical, multiplex bead flow cytometry, Bodipy-FL-GTP (AID 1333;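 active = fitted half-maximal concentration within the tested dose range, moderate curve steepness, a statistically real signal drop, and little compound fluorescence or tag-binding interference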).
Assay [2] has the same target. Description: wildtype Cdc42 GTP-binding inhibitors, dose response, biochemical, multiplex bead flow cytometry, Bodipy-FL-GTP (AID 1334;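 active = fitted half-maximal concentration within the tested range, moderate curve steepness, significant signal drop, and little compound fluorescence or bead-linkage interference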). Conditions: bead-based flow cytometry, Bodipy-FL-GTP binding to GST-Cdc42; at 100 µM (top of the series) unless noted. In general terms: In flow cytometry, cells or beads pass a laser one at a time.
Assay [3] concerns the target GTPase HRas (Homo sapiens) (UniProt P01112). Kind of assay: inhibitors of GTP binding to wildtype Ras, dose response, biochemical, multiplex bead flow cytometry (AID 1335). Particulars: bead-based flow cytometry, Bodipy-GTP binding to GST-Ras; at 100 µM (top of the series) unless noted.
The subject of assay [4] is Ras-related protein Rab-7a (dog), GTP binding. Kind of assay: Rab7 GTP binding inhibitors, potency, dose response, biochemical, wildtype, multiplex bead flow cytometry (AID 1336; call rule not given here).
For assay [5], the target named is Ras-related C3 botulinum toxin substrate 1 (Homo sapiens) (UniProt P63000). Kind of assay: wildtype Rac1 GTP binding inhibitors, dose response, biochemical, multiplex bead flow cytometry (AID 1340;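 active = dose curve with midpoint inside tested range, moderate steepness, plateau gap beyond fit error, low compound glow and bead-link interference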). Conditions: GST-Rac1 beads, Bodipy-FL-GTP binding; at 100 µM (top of the series) unless noted.
The target of assay [6] is GTPase HRas (Homo sapiens) (UniProt P01112). Kind of assay: activated Ras mutant GTP binding inhibitors, dose response, biochemical, multiplex bead flow cytometry (AID 1341;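 active = dose-response curve with midpoint inside the tested range, moderate steepness, significant amplitude and little compound fluorescence or bead-attachment interference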;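 note: GST-tagged constitutively activated Ras mutant immobilized on beads and multiplexed with other GTPases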).
Chain of GTPase HRas (Homo sapiens) (P01112 whole entry, looked up): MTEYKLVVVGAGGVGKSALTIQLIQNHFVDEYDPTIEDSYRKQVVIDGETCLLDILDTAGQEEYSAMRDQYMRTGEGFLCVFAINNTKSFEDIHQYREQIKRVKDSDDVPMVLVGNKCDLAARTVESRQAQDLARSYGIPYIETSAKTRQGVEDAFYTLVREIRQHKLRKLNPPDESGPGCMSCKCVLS

Structures are written as SMILES. For part of these data: Entries with a potency or affinity are not part of this list. Active and inactive are the calls of the source.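 Rule for the calls, unless noted: active = fitted half-maximal concentration within 10 nM to 100 µM, steepness 0.5 to 2, significant signal drop, low assay interference; inactive = the rest.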

Chain of Cell division control protein 42 homolog (Homo sapiens) (P60953 whole entry, looked up): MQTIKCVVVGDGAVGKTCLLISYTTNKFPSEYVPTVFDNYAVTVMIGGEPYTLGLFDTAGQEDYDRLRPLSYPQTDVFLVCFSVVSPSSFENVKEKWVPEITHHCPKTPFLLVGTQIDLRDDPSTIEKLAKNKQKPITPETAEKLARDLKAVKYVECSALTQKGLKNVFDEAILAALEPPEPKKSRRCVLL

`Cc1cc2[nH]c3c(c[n+](C)c4ccccc34)c2cc1C`: the compound was classed as inactive in assay [1], in assay [4] and in assay [6]. The fluorescence, percent of control (lower = inhibition) in assay [2] worked out at 35.5%. The compound further came in with a GTP binding, percent of control in assay [3] of 78.4%. The compound further displayed a GTP binding signal, raw median fluorescence (lower = inhibition) (MCF (arbitrary fluorescence units)) in assay [5] of 253.

Consider `N#Cc1c(-c2cccc(Br)c2)cc(-c2ccco2)[nH]c1=O`, for which the result in assay [1], in assay [4] and in assay [6] was inactive. In addition, the fluorescence, percent of control (lower = inhibition) in assay [2] is 23.1%. This compound had a GTP binding, percent of control in assay [3] of 58.9%. Also, the GTP binding signal, raw median fluorescence (lower = inhibition) (MCF (arbitrary fluorescence units)) in assay [5] is 182.

Regarding `COc1cc(/C=C2\SC(=Nc3ccc(O)cc3)NC2=O)cc(OC)c1O`, the compound was called inactive in assay [1], in assay [4] and in assay [6]. Also, the fluorescence, percent of control (lower = inhibition) in assay [2] came to 36.9%. Further, the GTP binding, percent of control in assay [3] was found to be 79.8%. In assay [5], this compound showed a GTP binding signal, raw median fluorescence (lower = inhibition) (MCF (arbitrary fluorescence units)) of 267.

For the compound `COc1ccc(-c2csc(NC(=O)Cc3cccc4ccccc34)c2C(=O)O)cc1`, the compound was classed as inactive in assay [1], in assay [4] and in assay [6]. This compound showed a fluorescence, percent of control (lower = inhibition) in assay [2] of 27.2%. In assay [3], this compound registered a GTP binding, percent of control of 66.7%. The compound also showed a GTP binding signal, raw median fluorescence (lower = inhibition) (MCF (arbitrary fluorescence units)) in assay [5] of 187.

`CC(C)(C)NC(=O)CCN(/N=C/c1ccc([N+](=O)[O-])o1)C1=NS(=O)(=O)c2ccccc21`: the call in assay [1], in assay [4] and in assay [6] was inactive. Besides, in assay [2], the fluorescence, percent of control (lower = inhibition) turned out to be 23.6%. Also, the GTP binding, percent of control in assay [3] was found to be 33.1%. The compound further returned a GTP binding signal, raw median fluorescence (lower = inhibition) (MCF (arbitrary fluorescence units)) in assay [5] of 86.3.

In the case of `CNC(=S)N=Nc1c(O)[nH]c2ccccc12`, the result in assay [1], in assay [4] and in assay [6] was inactive. Besides, in assay [2], the fluorescence, percent of control (lower = inhibition) was 36.2%. Also, the GTP binding, percent of control in assay [3] came out at 47%. The same compound yielded a GTP binding signal, raw median fluorescence (lower = inhibition) (MCF (arbitrary fluorescence units)) in assay [5] of 128.

For the compound `COc1ccc([N+](=O)[O-])cc1NC(=S)NC(NC(=O)Cc1ccc(OC)c(OC)c1)C(Cl)(Cl)Cl` (stereo not given), the compound was classed as inactive in assay [1], in assay [4] and in assay [6]. Moreover, in assay [2], the fluorescence, percent of control (lower = inhibition) came out at 75.7%. The GTP binding, percent of control in assay [3] was found to be 139%. In assay [5], the GTP binding signal, raw median fluorescence (lower = inhibition) (MCF (arbitrary fluorescence units)) came out at 151.

Take `Cc1ccc(/C=C2\SC(=S)N(C(Cc3ccccc3)C(=O)O)C2=O)cc1` (stereo not given): the call in assay [1], in assay [4] and in assay [6] was inactive. The compound also came in with a fluorescence, percent of control (lower = inhibition) in assay [2] of 28.1%. This compound also gave a GTP binding, percent of control in assay [3] of 81.2%. The GTP binding signal, raw median fluorescence (lower = inhibition) (MCF (arbitrary fluorescence units)) in assay [5] was found to be 212.

Consider `COc1ccc(Cn2c(O)c(/C=N/NC(=O)c3cccnc3)c3ccccc3c2=O)cc1`, for which the compound was called inactive in assay [1], in assay [4] and in assay [6]. Further, in assay [2], the fluorescence, percent of control (lower = inhibition) came out at 17.2%. The GTP binding, percent of control in assay [3] was 68.9%. Moreover, the GTP binding signal, raw median fluorescence (lower = inhibition) (MCF (arbitrary fluorescence units)) in assay [5] is 63.7.

Consider `O=C(O)/C=C\C(=O)Nc1cccc(C(=O)Nc2cccc(O)c2)c1`, for which the result in assay [1], in assay [4] and in assay [6] was inactive. Besides, the fluorescence, percent of control (lower = inhibition) in assay [2] was determined as 38.6%. For the same compound, the GTP binding, percent of control in assay [3] worked out at 84.2%. The compound also showed a GTP binding signal, raw median fluorescence (lower = inhibition) (MCF (arbitrary fluorescence units)) in assay [5] of 162.

Turning to `Cc1nn(-c2ccc(F)cc2)c(Cl)c1/C=C(\CC(=O)O)c1nc2ccccc2s1`, the compound was called inactive in assay [1], in assay [4] and in assay [6]. This compound also had a fluorescence, percent of control (lower = inhibition) in assay [2] of 77.1%. Besides, the GTP binding, percent of control in assay [3] came out at 127%. In assay [5], the GTP binding signal, raw median fluorescence (lower = inhibition) (MCF (arbitrary fluorescence units)) was found to be 160.

In the case of `CN1CCc2nc3ccc(Cl)cc3c(-c3ccccc3Cl)c2C1`, the compound was classed as inactive in assay [1], in assay [4] and in assay [6]. Moreover, in assay [2], the fluorescence, percent of control (lower = inhibition) is 37.3%. In addition, the GTP binding, percent of control in assay [3] amounted to 81.8%. The GTP binding signal, raw median fluorescence (lower = inhibition) (MCF (arbitrary fluorescence units)) in assay [5] was determined as 257.

As to `Cc1ccc(-c2csc3nc4c5ccccc5c(NCCCN5CCOCC5)nn4c(=O)c23)cc1`, the call in assay [1], in assay [4] and in assay [6] was inactive. For the same compound, the fluorescence, percent of control (lower = inhibition) in assay [2] was 32%. In addition, the GTP binding, percent of control in assay [3] turned out to be 68.7%. The same compound registered a GTP binding signal, raw median fluorescence (lower = inhibition) (MCF (arbitrary fluorescence units)) in assay [5] of 176.

In the case of `COc1cc(C(=S)NC2CCCCC2)ccc1O`, the result in assay [1], in assay [4] and in assay [6] was inactive. In addition, the fluorescence, percent of control (lower = inhibition) in assay [2] is 46.9%. This compound also came in with a GTP binding, percent of control in assay [3] of 62.4%. Moreover, the GTP binding signal, raw median fluorescence (lower = inhibition) (MCF (arbitrary fluorescence units)) in assay [5] turned out to be 209.

As to `COc1cc(NS(=O)(=O)c2ccc(NC(=O)/C=C/c3cccc([N+](=O)[O-])c3)cc2)ncn1`, the result in assay [1], in assay [4] and in assay [6] was inactive. This compound came in with a fluorescence, percent of control (lower = inhibition) in assay [2] of 29.8%. Also, in assay [3], the GTP binding, percent of control amounted to 77.7%. This compound showed a GTP binding signal, raw median fluorescence (lower = inhibition) (MCF (arbitrary fluorescence units)) in assay [5] of 191.
